Reference: PubChem BioAssay (NCATS)
Results filed as inconclusive are left out. Active and inactive are the calls of the source. Calls come from the whole dose curve; as a rule, active = well fitted curve in the direction sought with a large enough effect; inconclusive = small, poorly fitted or top-dose-only effect, or another doubt; inactive = no such curve, though single readings can be large; an effect the other way counts as inactive or inconclusive.

Key:
[1] = test system: KB-3-1; assay: Cytotoxic Profiling of Annotated Libraries Using Quantitative High-Throughput Screening (AID 1296008); details: Five cell lines viability, CellTiter-Glo ATP luminescence, 48-72 h; max response: hits give low values; note: nearly all actives have a fitted effect of over 60% in size; for max response: % is set by controls: 0 for no effect and ±100 for the full control effect
Outline: (§1)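 Cells exposed to compounds for 48 or 72 hr at 37 degrees Celsius. Viability read as ATP-coupled luminescence with CellTiter-Glo after 10 min at room temperature.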

[2] = test system: NIH3T3; assay: as above; details: Five cell lines viability, CellTiter-Glo ATP luminescence, 48-72 h; max response: hits give low values
Outline: as §1

[3] = test system: HACAT; assay: qHTS assay to identify novel small-molecules to repurpose for Merkel cell carcinoma treatment (AID 1296009); details: MCC and control cell lines, CellTiter-Glo viability, 72 h; at 44.8 µM (top of the series) unless noted; note: nearly all actives have a fitted effect of over 60% in size
Outline: (§2)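 Dose-response viability screen; 72 hr exposure at 37 degree celsius; CellTiter-Glo added, 10 min room temperature, luminescence read; RLUs scaled between no-cell and DMSO wells.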

[4] = test system: C33A; assay: Primary qHTS to identify gynecologic anti-cancer compounds using libraries of approved drugs and bioactive compounds (AID 1345084); details: Gynecologic cancer cell panel viability, ATPlite luminescence, 48 h; series mostly up to 57.5 µM; note: % is set by controls: 0 for no effect and ±100 for the full control effect; nearly all actives have a fitted effect of over 55% in size
Outline: (§3)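 Cytotoxicity screen measuring ATP content by luciferase luminescence. Each compound is applied at five concentrations for 48 h at 37 C with 5% CO2.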

[5] = test system: CASKI; assay: as above; details: Gynecologic cancer cell panel viability, ATPlite luminescence, 48 h; series mostly up to 57.5 µM
Outline: as §3

[6] = test system: Es-2; assay: as above; details: Gynecologic cancer cell panel viability, ATPlite luminescence, 48 h; series mostly up to 57.5 µM
Outline: as §3

[7] = test system: HeLa; assay: as above; details: Gynecologic cancer cell panel viability, ATPlite luminescence, 48 h; series mostly up to 57.5 µM
Outline: as §3

[8] = test system: Hek293T; assay: as above; details: Gynecologic cancer cell panel viability, ATPlite luminescence, 48 h, control line for the selectivity index; series mostly up to 57.5 µM
Outline: as §3

[9] = test system: JEG-3; assay: as above; details: Gynecologic cancer cell panel viability, ATPlite luminescence, 48 h; series mostly up to 57.5 µM
Outline: as §3

[10] = test system: OV90; assay: as above; details: Gynecologic cancer cell panel viability, ATPlite luminescence, 48 h; series mostly up to 57.5 µM
Outline: as §3

[11] = test system: CRL-7250; assay: qHTS assay to identify novel small-molecules to repurpose for Merkel cell carcinoma treatment (AID 1296009); details: MCC and control cell lines, CellTiter-Glo viability, 72 h; at 44.8 µM (top of the series) unless noted; note: nearly all actives have a fitted effect of over 60% in size
Outline: as §2

[12] = test system: NIH3T3; assay: as above; details: MCC and control cell lines, CellTiter-Glo viability, 72 h; at 44.8 µM (top of the series) unless noted
Outline: as §2

[13] = test system: CAOV3; assay: Primary qHTS to identify gynecologic anti-cancer compounds using libraries of approved drugs and bioactive compounds (AID 1345084); details: Gynecologic cancer cell panel viability, ATPlite luminescence, 48 h; series mostly up to 57.5 µM; note: % is set by controls: 0 for no effect and ±100 for the full control effect; nearly all actives have a fitted effect of over 55% in size
Outline: as §3

[14] = test system: HEK293T; assay: qHTS assay to identify novel small-molecules to repurpose for Merkel cell carcinoma treatment (AID 1296009); details: MCC and control cell lines, CellTiter-Glo viability, 72 h; at 44.8 µM (top of the series) unless noted; note: nearly all actives have a fitted effect of over 60% in size
Outline: as §2

C/C=C(\C)C(=O)OC1C(C)OC(OC2C(C)OC(OC3CCC4(C)C(=CCC5C4CCC4(C)C(C(C)OC6OC(COC7OC(CO)C(O)C(O)C7O)C(O)C(O)C6O)CCC54O)C3)CC2OC)C(O)C1OC (stereo not drawn)
inactive: max response [1] 0.359% | outcome [2] | outcome [3] inactive [at 9.27 µM] | activity change, negative = cytotoxicity [4] 7.57% [at 11.6 µM] | activity change, negative = cytotoxicity [5] 9.44% [at 11.6 µM] | activity change, negative = cytotoxicity [6] 4.35% [at 11.6 µM] | activity change, negative = cytotoxicity [7] 3.42% [at 11.6 µM] | activity change, negative = cytotoxicity [8] 8.11% [at 11.6 µM] | activity change, negative = cytotoxicity [9] -0.0196% [at 11.6 µM] | activity change, negative = cytotoxicity [10] -0.455% [at 11.6 µM]

COC1=CC(=O)O[C@@H](CCc2ccccc2)C1
inactive: outcome [1] | outcome [2] | outcome [11] | Potency [4] | Potency [5] | Potency [6] | Potency [7] | Potency [8] | Potency [9] | Potency [10]

C=C(CO)C(=O)O[C@H]1C/C(C)=C/CC/C(CO)=C/[C@H]2OC(=O)C(=C)[C@H]12
inactive: outcome [1] | outcome [2] | outcome [3] | Potency [4] | Potency [5] | Potency [6] | Potency [7] | Potency [8] | Potency [9] | Potency [10]

CC1=CC2/C=C(\C)CCC(O)C3OC(C)(C)OC3CC(=O)OC23C(=O)NC(CC(C)C)C3C1C (stereo not drawn)
inactive: outcome [1] | outcome [2] | outcome [3] inactive [at 17.4 µM] | outcome [12] inactive [at 17.4 µM] | Potency [4] | Potency [13] | Potency [5] | Potency [6] | Potency [7] | Potency [8] | Potency [9] | Potency [10]

CCN1CC2(COC)C3[C@@H](OC)C4C1C3(C1C[C@]3(O)[C@H](OC(=O)c5ccccc5)C1[C@]4(OC(C)=O)[C@@H](O)[C@@H]3OC)[C@H](OC)C[C@H]2O (stereo partly drawn)
inactive: outcome [1] | outcome [2] | outcome [12] | Potency [4] | Potency [13] | Potency [5] | Potency [6] | Potency [7] | Potency [8] | Potency [9] | Potency [10]

CC(=O)OC1CC(O)C2(C)C(CC(OC(C)=O)C3(C)C2CCC2(C)C(c4ccoc4)C(=O)C4OC423)C1(C)C (stereo not drawn)
inactive: max response [1] 8.18% | max response [2] -1.6% | outcome [14] inactive [at 17.4 µM] | Potency [4] | Potency [5] | Potency [6] | Potency [7] | Potency [8] | Potency [9] | Potency [10]

CN1CCC[C@@H]1Cc1c[nH]c2ccc(Nc3ncccc3[N+](=O)[O-])cc12
inactive: max response [1] -5.99% | outcome [2] | outcome [11] | outcome [12] | Potency [4] | Potency [13] | Potency [5] | Potency [6] | Potency [7] | Potency [9] | Potency [10]

N#C[C@@H](O[C@@H]1O[C@H](CO[C@@H]2O[C@H](CO)[C@@H](O)[C@H](O)[C@H]2O)[C@@H](O)[C@H](O)[C@H]1O)c1ccccc1
inactive: max response [1] 5.22% | outcome [2] | outcome [3] inactive [at 17.4 µM] | outcome [12] inactive [at 17.4 µM] | Potency [4] | Potency [5] | Potency [6] | Potency [7] | Potency [8] | Potency [9] | Potency [10]

CCN1C[C@]2(COC(=O)c3ccccc3N3C(=O)C[C@H](C)C3=O)CC[C@H](OC)[C@@]34[C@@H]5C[C@H]6[C@H](OC)[C@@H]5[C@](O)(C[C@@H]6OC)[C@](O)([C@@H](OC)[C@H]23)[C@@H]14
inactive: outcome [1] | outcome [2] | outcome [12] | Potency [4] | Potency [13] | Potency [5] | Potency [6] | Potency [7] | Potency [8] | Potency [9] | Potency [10]

COc1cc(C(=O)O[C@H]2[C@@H]3C=CO[C@@H](O[C@@H]4O[C@H](CO)[C@@H](O)[C@H](O)[C@H]4O)[C@@H]3[C@@]3(CO)O[C@@H]23)ccc1O
inactive: outcome [1] | outcome [2] | outcome [3] inactive [at 17.4 µM] | Potency [4] | Potency [13] | Potency [5] | Potency [6] | Potency [7] | Potency [8] | Potency [9] | Potency [10]

CC(N)Cc1c[nH]c2ccccc12 (stereo not drawn)
inactive: outcome [1] | outcome [2] | outcome [14] | Potency [4] | Potency [5] | Potency [6] | Potency [7] | Potency [8] | Potency [9] | Potency [10]

OC1(c2ccc(Cl)cc2)c2ccccc2C2=NCCN21 (stereo not drawn)
inactive: max response [1] 7.32% | outcome [2] | outcome [11] | outcome [12] | Potency [4] | Potency [5] | Potency [6] | Potency [7] | Potency [8] | Potency [9] | Potency [10]
